Laboratory results as given in PubChem BioAssay AID1878 (Sanford-Burnham Center for Chemical Genomics, 2009).
The campaign covered roughly 1,000 compounds. About 200 (20%) were called active. No stated cut-off is given here; in the data, active means inhibition above about 55%; inactive means the rest. Only a sample is shown. Measured potencies and affinities stand elsewhere.

target: Dual specificity protein phosphatase 3 (Homo sapiens) (UniProt P51452); assay: VHR1 phosphatase inhibitors, biochemical (AID 1878); conditions: recombinant VHR phosphatase, fluorogenic substrate; at 13.3 µM; active compounds read high
Sequence (P51452 whole entry, looked up): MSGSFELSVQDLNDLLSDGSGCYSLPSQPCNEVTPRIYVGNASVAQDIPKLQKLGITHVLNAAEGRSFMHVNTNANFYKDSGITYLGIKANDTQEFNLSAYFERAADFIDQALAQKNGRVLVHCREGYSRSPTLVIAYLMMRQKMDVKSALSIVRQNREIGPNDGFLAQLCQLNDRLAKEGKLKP

Row | SMILES | inhibition
1 | COc1ccc(CN2C(=O)c3cccnc3C2=O)cc1S(=O)(=O)NC1CCCCC1 | -2.5% (inactive)
2 | Cc1c(Cl)cccc1NC(=O)c1cccc(OC(F)F)c1 | 29.2% (inactive)
3 | COC(=O)c1ccnc(/C=N/O)c1 | 9.3% (inactive)
4 | O=C(NCCN1CCCCC1)Nc1ccccc1F | 18.4% (inactive)
5 | Cc1cccc(CSc2[nH]c(=O)ncc2C)c1 | 1% (inactive)
6 | O=C(CCc1nnc2ccc(NCc3ccccc3)nn12)NC1CCCCC1 | 4.6% (inactive)
7 | Fc1cccc(/C=N/n2c(C3CCCCC3)n[nH]c2=S)c1 | 0.6% (inactive)
8 | CCOc1cc(C2Nc3ccccc3NC3=C2C(=O)CC(C)(C)C3)ccc1OC(C)=O (stereo unspecified) | -4.7% (inactive)
9 | CN1CCN(Cc2nc3ccccc3n2C)CC1CCO (stereo unspecified) | -0.8% (inactive)
10 | COC(=O)c1ccc(NS(=O)(=O)c2ccc3c(c2)n(C)c(=O)n3C)cc1 | -7.8% (inactive)
11 | O=C(N/N=C/c1cccc([N+](=O)[O-])c1)c1cc2c(ccc3ccccc32)o1 | 98% (active)
12 | Cc1ccc(NC(=O)CN2C(=O)S/C(=C/c3ccc(-c4cccc(C(=O)O)c4)o3)C2=O)cc1 | 93.9% (active)
13 | COC(=O)c1ccc(COc2ccc(F)cc2)o1 | 27.9% (inactive)
14 | CCc1ccccc1NC(=O)C1CCCN1S(=O)(=O)c1ccc(-c2ccc(=O)[nH]n2)s1 (stereo unspecified) | -1.8% (inactive)
15 | Cn1c(/C=C/c2ccc(Cl)cc2Cl)c([N+](=O)[O-])c(=O)n(C)c1=O | 20.2% (inactive)
16 | COCCN(C(=O)c1ccc(OC2CCN(S(=O)(=O)N(C)C)CC2)cc1)C(C)C | -6.4% (inactive)
17 | O=C(O)c1ccc(/C=N/NC(=O)c2cc3c(ccc4ccccc43)o2)cc1 | 98.7% (active)
18 | Nc1[nH]n2c(=O)cc(-c3ccccc3)nc2c1N=Nc1ccc2c(c1)OCO2 | 98.8% (active)
19 | CN(CCCNC(=O)CCc1cn(C)c2ccccc12)C1CCCCC1 | -3.3% (inactive)
20 | CN(C)c1nc(-c2ccccc2)c2cc(Cl)ccc2n1 | 9% (inactive)
21 | CC1CCCCN1CCCNC(=O)C1CCN(c2nnc(-n3cccc3)s2)CC1 (stereo unspecified) | -30.3% (inactive)
22 | COc1ccc(C2NC(=O)CCC2[N+](=O)[O-])cc1OC (stereo unspecified) | -5.6% (inactive)
23 | Cc1ccc(NC(=O)CCNC(=O)c2ccccc2Cl)nc1 | 1.9% (inactive)
24 | CC(=O)NCCc1nc2cc(NC(=O)c3ccc([N+](=O)[O-])cc3)ccc2n1C | -5.3% (inactive)
25 | C/C(=N\NC(=O)C(=O)Nc1ccc(C)c(Cl)c1)c1ccncc1 | 91.6% (active)
26 | COc1ccc(C(=O)NCc2ccc(N3CCN(C)CC3)cc2)cc1 | 21.1% (inactive)
